From PubChem BioAssay (NCI)
Compounds without any hit were thinned out: in the full panel of roughly 83,000, 20% have a hit.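 Plates (96-well) were seeded with cells, treated with compound at one concentration, and incubated for 48 hours before percent growth was determined.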 Values without a mark were called inactive. Activity calls are given as the source filed them. Rule for the calls: active = growth percent below 10; inactive = the rest.

What was measured:
Experiment in all cases: NCI-60 one-dose screen, 48 h (100 = growth as untreated, 0 = no growth, -100 = all killed)
Conditions in all cases: 10 µM
SR leukemia = system: SR leukemia
RPMI-8226 leukemia = system: RPMI-8226 leukemia
OVCAR-8 ovarian = system: OVCAR-8 ovarian
OVCAR-5 ovarian = system: OVCAR-5 ovarian
OVCAR-4 ovarian = system: OVCAR-4 ovarian
SK-OV-3 ovarian = system: SK-OV-3 ovarian
IGROV1 ovarian = system: IGROV1 ovarian
OVCAR-3 ovarian = system: OVCAR-3 ovarian
HS 578T breast = system: HS 578T breast
NCI/ADR-RES ovarian = system: NCI/ADR-RES ovarian

| SMILES | growth (SR leukemia) | growth (RPMI-8226 leukemia) | growth (OVCAR-8 ovarian) | growth (OVCAR-5 ovarian) | growth (OVCAR-4 ovarian) | growth (SK-OV-3 ovarian) | growth (IGROV1 ovarian) | growth (OVCAR-3 ovarian) | growth (HS 578T breast) | growth (NCI/ADR-RES ovarian) |
| --- | --- | --- | --- | --- | --- | --- | --- | --- | --- | --- |
| CC(C)C1=C[C@@]23CC[C@@H]4[C@](C)(CCC[C@]4(C)C(=O)NCc4ccccc4)[C@H]2C[C@@H]1[C@H]1C(=O)OC(=O)[C@H]13 | 6.39% (active) | 24.7% | 42.7% | 93.6% | 49.8% | 74.5% | 31.1% | 42% | 44.6% | 37.4% |
| O=C1c2ccccc2C(=O)c2c1c(C(=O)c1ccc(Cl)cc1)n1c2ccc2c3ccccc3ccc21 | 104% | 101% | 103% | 115% | 107% | 95% | 105% | 109% | 93.2% | 103% |
| O=c1oc2ccccc2cc1-c1csc(N=Nc2c(O)[nH]c3ccc(Br)cc23)n1 | 97.1% | 99.7% | 79.1% | 98.9% | 87.2% | 91.9% | 79.5% | 89.7% | 33.7% | 76.2% |
| O=C(NO)c1ccc(Cn2ccc3c(Nc4ccccc4)ncnc32)cc1 | 11.9% | 20.3% | -21.4% (active) | 0.443% (active) | 38.7% | -7.35% (active) | -30.8% (active) | 19.7% | 9.25% (active) | -29.4% (active) |
| O=C(CSc1nnc(-c2c[nH]c3ccccc23)n1-c1ccccc1)c1ccccc1 | 81.6% | 81.3% | 14.7% | 88.6% | -2.47% (active) | 85.6% | 55.1% | 60.8% | 24.1% | 14.8% |
| COc1ccc(-c2ccc(SCC(=O)Nc3ccc(C#N)cc3)nn2)cc1 | 89.2% | 91% | 88.8% | 101% | 83.8% | 91.6% | 88.4% | 121% | 67.8% | 83.7% |
| O=C(N=Nc1c(O)[nH]c2ccc(Br)cc12)c1ccc2nc(-c3ccccc3)[nH]c2c1 | -5.76% (active) | -4.88% (active) | -94.5% (active) | -5.18% (active) | -92.1% (active) | -54.9% (active) | -39% (active) | -69.7% (active) | -25.9% (active) | 76.7% |
| Nc1nc(-c2ccccc2)cs1 | 30% | 34.6% | 37.7% | 83.5% | 59.4% | 82.5% | 63.7% | 44.6% | 55.8% | 28.5% |
| Cc1ccc2nc(-c3ccc(-c4nnc(SCC(=O)Nc5ccc(Br)cc5)o4)cc3)[nH]c2c1 | 16.1% | 41.3% | 20.4% | 92.4% | 76.8% | 72.1% | 91.2% | 82.9% | 70.8% | 61.3% |
| O=C(NO)c1ccc(CNC(=O)[C@H]2Cc3c([nH]c4ccccc34)[C@H](c3ccc(Cl)cc3)N2)cc1 | 17.2% | 16.9% | 16.1% | -6.43% (active) | 39.7% | -12.7% (active) | -24.6% (active) | 7.44% (active) | 6.12% (active) | 42% |
| COc1ccc(/C=C/C(=O)c2ccc(N3CCN(C)CC3)cc2)c(C(F)(F)F)c1 | 7.12% (active) | 0.333% (active) | 49.6% | 86.4% | 43.9% | 63.7% | 55% | 46.9% | 18.8% | 59.3% |
| CN(CCO)c1oc(-c2ccccc2)nc1[P+](c1ccccc1)(c1ccccc1)c1ccccc1 | 5.21% (active) | 7.8% (active) | 12.3% | 16.2% | 15.1% | -13.5% (active) | 6.36% (active) | -0.969% (active) | -11.4% (active) | 96.6% |
| CCCn1c(=O)c2[nH]c(-c3ccc(OCc4nc5ccc(F)cc5[nH]4)cc3)nc2n(CCC)c1=O | 11.8% | 16.7% | -41.3% (active) | 43.3% | -2.86% (active) | -41.3% (active) | 28.1% | 5.45% (active) | 0.819% (active) | 64.9% |
| O=C(NO)c1ccc(-c2nc3ccc4[nH]ncc4c3c3c2CCCC3)cc1 | -13.8% (active) | -9.23% (active) | -16.7% (active) | -1.66% (active) | -4.75% (active) | 21.1% | -18.9% (active) | -57% (active) | -29.8% (active) | -4.37% (active) |
| O/N=C(\CSc1nnc(-c2c[nH]c3ccccc23)n1-c1ccccc1)c1ccc(Br)cc1 | 1.29% (active) | -13.1% (active) | -41.7% (active) | -82.5% (active) | -83.4% (active) | -50.2% (active) | -65.4% (active) | 0.699% (active) | -39.4% (active) | -73.9% (active) |
| Cc1ccc(C(=O)N/C(=C2/OCCN2C)[P+](c2ccccc2)(c2ccccc2)c2ccccc2)cc1 | 79.5% | 25.6% | 80.5% | 96.3% | 69.8% | 104% | 69.9% | 54.5% | 79.6% | 101% |
| CC(=O)NS(=O)(=O)c1ccc(NC(=O)CSC2=NC(c3ccccc3)C(C(C)=O)=C(C)N2)cc1 (stereo not given) | 101% | 96% | 115% | 104% | 113% | 100% | 108% | 133% | 107% | 99.6% |
| CN(C(=O)c1ccc(C(F)(F)F)cc1C(F)(F)F)c1sc2c(c1C#N)CCC(=O)C2 | 1.6% (active) | 14.3% | 82.2% | 108% | 59.3% | 85.9% | 97.6% | 29.7% | 69.4% | 55% |
| Cc1ccc(-c2nc(Nc3ccc(S(N)(=O)=O)cc3)c3ccccc3n2)cc1 | 14.6% | 29.2% | 63.2% | 68.9% | 61.7% | 114% | 66.7% | 61.9% | 90.1% | 54.7% |
| CCOP(=O)(OCC)O[C@H]1CC[C@]2(C)[C@H]3CC[C@@H]4[C@@H]([C@](C)(O)CCC=C(C)C)CC[C@@]4(C)[C@]3(C)CC[C@H]2C1(C)C | -7.18% (active) | 2.3% (active) | 32.9% | 44% | 38.8% | 37% | 55% | 11.1% | 11.4% | 36% |
| Nc1nc(Nc2ccc(Cl)cc2)n(Cc2cccc(Br)c2)n1 | 10.4% | 2.44% (active) | 2.52% (active) | -24.5% (active) | 9.75% (active) | -2.59% (active) | -5.03% (active) | -35.3% (active) | -25.9% (active) | -25% (active) |
| COc1cccc(COc2ccc(/C=C3\Oc4cc(O)ccc4C3=O)cc2)c1 | 21.4% | 32.1% | 23.6% | 77.6% | -9.02% (active) | 77.4% | 53.7% | 24.9% | -7.04% (active) | 24.8% |
| CN(C)c1ccc(/C=C/c2nc3ccccc3c(=O)n2CC(=O)Nc2ccccc2)cc1 | 75.5% | 64.3% | 25.9% | 89.1% | 35.5% | 92% | 76.2% | 26.4% | 44.7% | 30.4% |
| CC(=O)Nc1ccc(-c2cn(-c3cccc(C(=O)Nc4cccc(OC(F)(F)F)c4)c3)nn2)cn1 | 97.8% | 96% | 57.1% | 108% | 102% | 93.9% | 108% | 110% | 53.7% | 97.7% |
| CN1C(=O)/C(=C/c2nccs2)SC1=S | 52.3% | 97.2% | 91.5% | 95.6% | 84.1% | 105% | 63.8% | 114% | 86.5% | 93.5% |
| COc1ccc2c(c1)N=C(C(=O)O)/C2=C/c1sc(Nc2ccc(O)cc2)nc1O | 24.9% | 65.7% | 80.8% | 109% | 74.7% | 86.1% | 74.6% | 72.9% | 50.9% | 93.3% |
